This passage reports inhibition results from PubChem BioAssay AID602399 (Sanford-Burnham Center for Chemical Genomics, 2012).

One may read the inhibition as the drop in the measured response relative to a control, in per cent.

In all, about 360,000 compounds went through this assay and about 2,800 (0.78%) were called active. This is one part of a sample in which actives are shown more often than they occur. Rule as the data show it: active = inhibition above about 26%; inactive = the rest.

This assay concerns Nicotinate-nucleotide adenylyltransferase NadD (Staphylococcus aureus N315). Nature of the assay: inhibitors of S. aureus NadD, primary screen, biochemical, colorimetric, uHTS (AID 602399). As to conditions: purified NadD enzyme, colorimetric absorbance read-out; at 20 µM; hits give high values.
Consider `Cn1c(=O)[nH]c(=O)c2c1nc(CN1CCN(c3ccccc3F)CC1)n2CCc1ccccc1`, for which the inhibition is 0.696% (inactive).

For `COc1ccc(N2CCN(C(=O)CNC(=O)c3ccc(C(C)(C)C)cc3)CC2)cc1`, the inhibition was -1.98% (inactive).

Consider `CCOc1ccc(/C(O)=C2\C(=O)C(=O)N(c3ccc(OC)cc3)C2c2ccccc2[N+](=O)[O-])cc1` (configuration not stated), for which the inhibition was -0.376% (inactive).

Take `Cc1ccc(S(=O)(=O)N(C)C)cc1NC(=O)C1Cc2ccccc2CN1C(=O)c1ccco1` (configuration not stated): the inhibition is 2.17% (inactive).

As for `N#C/C(C(=O)N1CCOCC1)=C1/SC(Cc2ccc(F)cc2)C(=O)N1c1ccccc1` (configuration not stated), the inhibition was 5.64% (inactive).

As to `NC(=O)c1ccc(NC(=O)COC(=O)c2c3c(nc4ccccc24)/C(=C\c2ccc4c(c2)OCO4)CCC3)cc1`, the inhibition is 55.2% (active).

In the case of `C=CCOc1cccc(C2C(C(=O)c3ccc(C)o3)=C(O)C(=O)N2CCN2CCOCC2)c1` (configuration not stated), the inhibition was 6.48% (inactive).

Consider `Cc1cc(C)nc(Nc2n[nH]c(-c3ccccc3N)n2)n1`, for which the inhibition was -2.89% (inactive).

As to `COc1cc(/C=C(\C#N)C(=O)Nc2ccc3ccccc3c2)c([N+](=O)[O-])cc1OC`, the inhibition is 5.18% (inactive).

Consider `Cc1ccc(NS(=O)(=O)c2cc3c(cc2Br)NC(=O)CO3)cc1C`, for which the inhibition was -3.42% (inactive).

`Cc1oc2c(C)c3oc(=O)c(CC(=O)N[C@@H](CC(C)C)C(=O)N[C@@H](Cc4ccccc4)C(=O)O)c(C)c3cc2c1C`: the inhibition is 35.9% (active).

In the case of `NC(CSC(c1ccccc1)(c1ccccc1)c1ccc(-c2ccccc2)cc1)C(=O)O` (configuration not stated), the inhibition was 43.5% (active).

For the molecule `COc1ccccc1N(CC(=O)N1CCCCC1)S(=O)(=O)c1ccccc1`, the inhibition is 0.503% (inactive).

For `CC1(C)OC(=O)C2=C(C[C@@H](C3CC3)O[C@H]2c2ccc(Cl)cc2)O1`, the inhibition is -7.37% (inactive).

Take `O=C(O)CCCC(=O)N1N=C(c2ccco2)CC1c1ccco1` (configuration not stated): the inhibition was 2.35% (inactive).

As for `COc1ccc(C2=NN(C(=O)CSc3nc(=O)n4ccc(C)cc4n3)C(c3ccc(C)cc3)C2)cc1` (configuration not stated), the inhibition was 36.1% (active).

On to `CSCC[C@H](NC(=O)NCCc1ccc(F)cc1)C(=O)O`, for which the inhibition was -3.24% (inactive).

Turning to `Cc1ccc(S(=O)(=O)c2cc3c(=O)n4cccc(C)c4nc3n(CCc3ccccc3)c2=N)cc1C`, the inhibition was -1.62% (inactive).

As for `CCCCN(C(=O)c1ccc(S(=O)(=O)N2CCOCC2)cc1)C1CCS(=O)(=O)C1` (configuration not stated), the inhibition is -1.78% (inactive).

In the case of `Cc1ccc(Cn2nnc3c(=O)[nH]c(C4CCN(S(=O)(=O)/C=C/c5ccccc5)CC4)nc32)cc1`, the inhibition is 31.1% (active).

Regarding `Cc1ccc(/C=C/C(=O)O)cc1S(=O)(=O)N1CCC(Cc2ccccc2)CC1`, the inhibition was -2.42% (inactive).

On to `C=CC1=C(C(=O)O)N2C(=O)[C@@H](NC(=O)/C(=N/OCC(=O)O)c3csc(N)n3)[C@H]2SC1`, for which the inhibition was 94.8% (active).

For the molecule `C=CCCC(=O)Nc1nc(C)c(-c2csc(Nc3ccc(Cl)cc3)n2)s1`, the inhibition is 12.2% (inactive).

Take `COc1ccc(-n2c(-c3ccc(Cl)cc3)n[nH]c2=S)c(OC)c1`: the inhibition is 5.69% (inactive).

For `Cc1[nH]c2ccccc2c1SCC(=O)Nc1nccs1`, the inhibition was -2.1% (inactive).

In the case of `Cc1cc(NC(=O)COC(=O)/C=C/c2ccc(C)o2)no1`, the inhibition was -5.17% (inactive).

Turning to `CCC(=C/c1sc2ccc3ccccc3c2[n+]1C)/C=C1\Sc2ccc3ccccc3c2N1C`, the inhibition is 38.9% (active).

On to `COc1ccc(N2CCN(c3ccc([N+](=O)[O-])nc3)CC2)cc1`, for which the inhibition is 1.06% (inactive).

As to `CCCc1nc2c3ccccc3ccn2c1Cc1ccccc1C(F)(F)F`, the inhibition is 1.56% (inactive).

For `Cc1cc(OCCCC(=O)Nc2cc(S(=O)(=O)N3CCOCC3)ccc2N2CCOCC2)ccc1Cl`, the inhibition was -12.2% (inactive).

As to `CN(C)S(=O)(=O)c1ccc(N/C=C(\[N+](=O)[O-])S(=O)(=O)c2ccccc2)cc1`, the inhibition is -3.76% (inactive).

Turning to `CCCc1c(C(=O)Nc2ccc(F)cc2)cnn1-c1ccccc1`, the inhibition is -0.321% (inactive).

Take `COc1ccc2c(c1OC)C(=O)N(c1ncn[nH]1)C2`: the inhibition is 0.954% (inactive).

On to `COC(=O)c1ccc(-n2cnc3ccccc32)nc1`, for which the inhibition was -5.95% (inactive).

`O=C(O)c1ccc(COCC(F)(F)F)cc1`: the inhibition is 57.7% (active).

In the case of `O=C(Nc1ccc(OCCO)cc1)c1csc([C@H]2C[C@H](O)[C@@H](CO)O2)n1`, the inhibition was -8.65% (inactive).

As for `O=C(NCC(=O)N1CCN(c2ccccc2O)CC1)c1ccc2ccccc2c1`, the inhibition is 31.5% (active).

Regarding `COc1ccccc1-n1c(SCC(=O)O)nc2sc3c(c2c1=O)CCC3`, the inhibition is -6.38% (inactive).

Consider `O=C1C2N=NN(CC(=O)N3N=C(c4cccc5ccccc45)CC3c3ccccc3)C2C(=O)N1c1ccccc1` (configuration not stated), for which the inhibition is 48.5% (active).

Consider `CC1CC(C)CN(C(=O)CCNC(=O)Cn2cnc3ccccc3c2=O)C1` (configuration not stated), for which the inhibition is -4.11% (inactive).

Take `COc1ccc(CCNC(=O)CN2C(=O)CCSc3ccccc32)c(OC)c1`: the inhibition was -0.893% (inactive).

As for `Cc1ccsc1/C=N/n1c(=S)[nH]nc(C)c1=O`, the inhibition was 1.04% (inactive).

As to `CC(C)[C@@H]1NC(=O)c2cc([N+](=O)[O-])cc(I)c2NCCC[C@@H](C(=O)NC(CC(=O)O)C(N)=O)NC(=O)[C@H](CO)NC1=O` (some centres not stated), the inhibition is -2.22% (inactive).

As for `O=C(CNC(=O)c1ccc2ccccc2c1)Nc1ncccc1O`, the inhibition is 6.33% (inactive).

`O=C(CSc1nnc(COc2ccc(Cl)cc2)n1Cc1ccco1)N1CCNC1=O`: the inhibition was 4.26% (inactive).

Regarding `C=CCOc1ccc(/C=C/C(=O)OCC(=O)NCC2CCCO2)cc1` (configuration not stated), the inhibition was 0.0871% (inactive).

On to `COc1cc(/C=C2\C(=N)N3N=C(CC(=O)N4CCOCC4)SC3=NC2=O)cc(OC)c1OC`, for which the inhibition was -3.62% (inactive).

Take `Cc1ccc(Cn2cc(CN3CC(N4CCN(C)CC4)CS3(=O)=O)nn2)cc1` (configuration not stated): the inhibition was -10.5% (inactive).

`Cc1ccc(NC(=O)N2CCC(c3nc4c(nnn4Cc4c(F)cccc4Cl)c(=O)[nH]3)CC2)cc1`: the inhibition is 22.9% (inactive).

With `CCOC(=O)CC1COCCN1C(=O)c1cc(COc2ccc(F)c(F)c2)on1` (configuration not stated), the inhibition was -4.39% (inactive).

`CCOC(=O)c1cn(CC)c2cc(F)c(F)cc2c1=O`: the inhibition is -0.618% (inactive).

Turning to `Cc1noc(NS(=O)(=O)c2ccc(NC(=O)c3oc4ccc(F)cc4c3C)cc2)c1C`, the inhibition is 0% (inactive).

In the case of `Cc1cccc(-c2c(NC(=O)c3ccco3)oc3ccc(Cl)cc3c2=O)c1`, the inhibition was -6.28% (inactive).

Regarding `O=C(N/N=C/c1cccc(OC(=O)c2ccc([N+](=O)[O-])cc2)c1)c1cccnc1`, the inhibition was -12.9% (inactive).

Turning to `Cc1noc(C)c1NC(=O)Nc1ccc2c(c1)C(=O)N([C@H](C)CO)C[C@H](C)[C@@H](CN(C)C(=O)Nc1ccc(C(F)(F)F)cc1)O2`, the inhibition was 3.74% (inactive).

`CCNC(=O)Nc1ccc(S(=O)(=O)Nc2cnc(C)nc2C)cc1`: the inhibition was 4.03% (inactive).

On to `Fc1ccc2c(c1)C(c1cccnc1)=NNC(c1cccs1)=N2`, for which the inhibition was -1.68% (inactive).
